Laboratory results as given in the supplement of paper PMC10849652.
About 7,900 targets were measured; listed, in parts, are those with a hit and a random draw of the rest. About 0.6% of all pairs of compound and target were hits. Unmarked numbers belong to inactive results.

Assays:
Experiment in all cases: log2 fold change, soluble protein after heating vs DMSO (PISA); higher = thermal stabilisation; K562 cells, 10 uM, 30 min; active = over 0.2 and 3.5 SD of the protein, either way, in both replicates (recomputed)
bafetinib = compound: Cc1ccc(NC(=O)c2ccc(CN3CC[C@H](N(C)C)C3)c(C(F)(F)F)c2)cc1Nc1nccc(-c2cncnc2)n1 [bafetinib]
Summary of the method: (§1)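 K562 cells at 2×10^6 cells/mL were treated with 10 μM compound for 30 min. Aliquots were heated for 3 min across 48°C-58°C, pooled, and extracted in PBS with 0.5% NP-40 at 4°C; soluble protein was the supernatant after 21,000xg for 90 min. Soluble protein was quantified by TMTpro 16plex LC-MS/MS with channel sums equalised, and reported as log2 fold change in thermal stability against DMSO controls, with values from duplicates.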

[1] = compound: Cc1cccc(CC(=O)N2CCc3c2ccc(-c2cn(C)c4ncnc(N)c24)c3F)n1
Summary of the method: as §1

mubritinib = compound: FC(F)(F)c1ccc(/C=C/c2nc(COc3ccc(CCCCn4ccnn4)cc3)co2)cc1 [mubritinib]
Summary of the method: as §1

[2] = compound: NC(=O)Nc1cc(-c2cccc(F)c2)sc1C(=O)N[C@H]1CCCNC1
Summary of the method: as §1

[3] = compound: NC1(c2ccc(-c3nc4ccn5c(=O)[nH]nc5c4cc3-c3ccccc3)cc2)CCC1
Summary of the method: as §1

entinostat = compound: Nc1ccccc1NC(=O)c1ccc(CNC(=O)OCc2cccnc2)cc1 [entinostat]
Summary of the method: as §1

vorinostat = compound: O=C(CCCCCCC(=O)Nc1ccccc1)NO [vorinostat]
Summary of the method: as §1

silmitasertib = compound: O=C(O)c1ccc2c(c1)nc(Nc1cccc(Cl)c1)c1ccncc12 [silmitasertib]
Summary of the method: as §1

[4] = compound: O=C1NC(=O)C(c2cnc3ccccn23)=C1c1cn2c3c(cc(F)cc13)CN(C(=O)N1CCCCC1)CC2
Summary of the method: as §1

nilotinib = compound: Cc1cn(-c2cc(NC(=O)c3ccc(C)c(Nc4nccc(-c5cccnc5)n4)c3)cc(C(F)(F)F)c2)cn1 [nilotinib]
Summary of the method: as §1

[5] = compound: Cc1nc(Nc2n[nH]c3c2CN(C(=O)N[C@H](CN(C)C)c2ccccc2)C3(C)C)c2sccc2n1
Summary of the method: as §1

dasatinib = compound: Cc1nc(Nc2ncc(C(=O)Nc3c(C)cccc3Cl)s2)cc(N2CCN(CCO)CC2)n1 [dasatinib]
Summary of the method: as §1

[6] = compound: Cc1ncc(-c2ccnc(Nc3ccc(S(C)(=O)=O)cc3)n2)n1C(C)C
Summary of the method: as §1

[7] = compound: Cn1cc(-c2ccc3c(c2)CCN3C(=O)Cc2cccc(C(F)(F)F)c2)c2c(N)ncnc21
Summary of the method: as §1

[8] = compound: Cn1cc(-c2ccc3nnc(C(F)(F)c4ccc5ncccc5c4)n3n2)cn1
Summary of the method: as §1

tipifarnib = compound: Cn1cncc1[C@@](N)(c1ccc(Cl)cc1)c1ccc2c(c1)c(-c1cccc(Cl)c1)cc(=O)n2C [tipifarnib]
Summary of the method: as §1

[9] = compound: NC(=O)c1cnc(N[C@@H]2CCCC[C@@H]2N)nc1Nc1cccc(-n2nccn2)c1
Summary of the method: as §1

citarinostat = compound: O=C(CCCCCCNC(=O)c1cnc(N(c2ccccc2)c2ccccc2Cl)nc1)NO [citarinostat]
Summary of the method: as §1

[10] = compound: c1cc(OCCN2CCCCC2)cc(-c2n[nH]c3ccc(-c4nnc[nH]4)cc23)c1
Summary of the method: as §1

[11] = compound: NCC(=O)Nc1ccc(-n2nc(C(F)(F)F)cc2-c2ccc3c(ccc4ccccc43)c2)cc1
Summary of the method: as §1

Chain of UniProt Q15906 (Q15906 whole entry, looked up): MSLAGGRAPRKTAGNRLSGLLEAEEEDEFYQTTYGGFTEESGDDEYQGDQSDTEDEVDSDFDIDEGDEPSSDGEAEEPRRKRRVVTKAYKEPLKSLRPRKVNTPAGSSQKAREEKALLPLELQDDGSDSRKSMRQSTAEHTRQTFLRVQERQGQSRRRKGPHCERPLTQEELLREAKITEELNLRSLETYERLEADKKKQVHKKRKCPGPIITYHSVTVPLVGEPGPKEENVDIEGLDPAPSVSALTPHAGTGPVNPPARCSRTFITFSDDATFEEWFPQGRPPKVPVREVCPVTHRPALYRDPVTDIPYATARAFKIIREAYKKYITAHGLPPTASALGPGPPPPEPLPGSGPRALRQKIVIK
Chain of UniProt P57081 (P57081 whole entry, looked up): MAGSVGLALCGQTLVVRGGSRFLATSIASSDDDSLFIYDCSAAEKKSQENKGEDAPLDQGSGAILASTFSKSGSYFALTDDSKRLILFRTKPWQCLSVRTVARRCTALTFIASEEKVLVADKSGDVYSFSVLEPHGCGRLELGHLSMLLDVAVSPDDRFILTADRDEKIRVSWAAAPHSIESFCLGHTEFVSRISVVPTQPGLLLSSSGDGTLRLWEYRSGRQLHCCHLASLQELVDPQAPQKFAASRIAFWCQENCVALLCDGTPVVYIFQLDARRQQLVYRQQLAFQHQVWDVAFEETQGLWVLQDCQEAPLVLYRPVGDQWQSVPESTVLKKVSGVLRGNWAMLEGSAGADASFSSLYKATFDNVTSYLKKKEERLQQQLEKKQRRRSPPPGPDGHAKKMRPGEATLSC
Chain of UniProt Q8IWA0 (Q8IWA0 whole entry, looked up): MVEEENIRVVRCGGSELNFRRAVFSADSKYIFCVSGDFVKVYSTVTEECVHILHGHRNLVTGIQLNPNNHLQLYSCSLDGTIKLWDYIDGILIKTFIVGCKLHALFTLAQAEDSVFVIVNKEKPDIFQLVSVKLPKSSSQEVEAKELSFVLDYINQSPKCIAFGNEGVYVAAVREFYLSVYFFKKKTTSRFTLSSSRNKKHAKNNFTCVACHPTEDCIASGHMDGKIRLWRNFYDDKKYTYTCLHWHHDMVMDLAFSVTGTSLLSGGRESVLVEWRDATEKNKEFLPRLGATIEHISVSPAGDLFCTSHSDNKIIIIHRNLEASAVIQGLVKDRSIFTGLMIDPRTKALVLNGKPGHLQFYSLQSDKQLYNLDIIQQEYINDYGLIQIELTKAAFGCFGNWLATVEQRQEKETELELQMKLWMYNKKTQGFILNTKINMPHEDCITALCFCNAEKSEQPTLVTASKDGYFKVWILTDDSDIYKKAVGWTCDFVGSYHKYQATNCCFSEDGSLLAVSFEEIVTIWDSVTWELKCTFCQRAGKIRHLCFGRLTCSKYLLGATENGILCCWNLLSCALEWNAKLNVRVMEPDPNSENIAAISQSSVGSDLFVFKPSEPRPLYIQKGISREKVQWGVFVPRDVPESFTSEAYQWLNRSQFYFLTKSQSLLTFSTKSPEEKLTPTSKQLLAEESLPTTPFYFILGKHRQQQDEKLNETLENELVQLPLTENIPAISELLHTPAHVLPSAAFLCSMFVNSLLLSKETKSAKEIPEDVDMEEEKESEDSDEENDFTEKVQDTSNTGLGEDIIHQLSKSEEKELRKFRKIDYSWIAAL
Chain of UniProt Q6NXR4 (Q6NXR4 whole entry, looked up): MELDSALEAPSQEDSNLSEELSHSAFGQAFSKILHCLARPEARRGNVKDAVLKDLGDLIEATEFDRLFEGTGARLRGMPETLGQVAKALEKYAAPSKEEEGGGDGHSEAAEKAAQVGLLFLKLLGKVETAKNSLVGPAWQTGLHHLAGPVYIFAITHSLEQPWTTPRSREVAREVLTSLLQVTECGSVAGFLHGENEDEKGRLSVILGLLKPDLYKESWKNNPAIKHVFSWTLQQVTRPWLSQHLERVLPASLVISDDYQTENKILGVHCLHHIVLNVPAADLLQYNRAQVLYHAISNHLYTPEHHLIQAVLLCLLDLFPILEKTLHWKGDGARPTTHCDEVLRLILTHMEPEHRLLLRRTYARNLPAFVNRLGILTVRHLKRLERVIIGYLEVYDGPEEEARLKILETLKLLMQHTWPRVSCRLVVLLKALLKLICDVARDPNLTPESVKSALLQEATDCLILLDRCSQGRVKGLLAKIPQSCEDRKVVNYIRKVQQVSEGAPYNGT
Chain of UniProt Q9BZM6 (Q9BZM6 whole entry, looked up): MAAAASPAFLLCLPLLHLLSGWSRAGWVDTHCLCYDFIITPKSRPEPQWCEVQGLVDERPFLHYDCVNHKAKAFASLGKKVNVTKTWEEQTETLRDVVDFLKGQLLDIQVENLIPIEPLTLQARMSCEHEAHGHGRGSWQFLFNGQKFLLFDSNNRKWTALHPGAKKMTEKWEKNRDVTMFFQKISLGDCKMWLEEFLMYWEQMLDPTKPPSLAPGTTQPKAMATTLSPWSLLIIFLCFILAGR
Chain of UniProt P49815 (P49815 whole entry, looked up): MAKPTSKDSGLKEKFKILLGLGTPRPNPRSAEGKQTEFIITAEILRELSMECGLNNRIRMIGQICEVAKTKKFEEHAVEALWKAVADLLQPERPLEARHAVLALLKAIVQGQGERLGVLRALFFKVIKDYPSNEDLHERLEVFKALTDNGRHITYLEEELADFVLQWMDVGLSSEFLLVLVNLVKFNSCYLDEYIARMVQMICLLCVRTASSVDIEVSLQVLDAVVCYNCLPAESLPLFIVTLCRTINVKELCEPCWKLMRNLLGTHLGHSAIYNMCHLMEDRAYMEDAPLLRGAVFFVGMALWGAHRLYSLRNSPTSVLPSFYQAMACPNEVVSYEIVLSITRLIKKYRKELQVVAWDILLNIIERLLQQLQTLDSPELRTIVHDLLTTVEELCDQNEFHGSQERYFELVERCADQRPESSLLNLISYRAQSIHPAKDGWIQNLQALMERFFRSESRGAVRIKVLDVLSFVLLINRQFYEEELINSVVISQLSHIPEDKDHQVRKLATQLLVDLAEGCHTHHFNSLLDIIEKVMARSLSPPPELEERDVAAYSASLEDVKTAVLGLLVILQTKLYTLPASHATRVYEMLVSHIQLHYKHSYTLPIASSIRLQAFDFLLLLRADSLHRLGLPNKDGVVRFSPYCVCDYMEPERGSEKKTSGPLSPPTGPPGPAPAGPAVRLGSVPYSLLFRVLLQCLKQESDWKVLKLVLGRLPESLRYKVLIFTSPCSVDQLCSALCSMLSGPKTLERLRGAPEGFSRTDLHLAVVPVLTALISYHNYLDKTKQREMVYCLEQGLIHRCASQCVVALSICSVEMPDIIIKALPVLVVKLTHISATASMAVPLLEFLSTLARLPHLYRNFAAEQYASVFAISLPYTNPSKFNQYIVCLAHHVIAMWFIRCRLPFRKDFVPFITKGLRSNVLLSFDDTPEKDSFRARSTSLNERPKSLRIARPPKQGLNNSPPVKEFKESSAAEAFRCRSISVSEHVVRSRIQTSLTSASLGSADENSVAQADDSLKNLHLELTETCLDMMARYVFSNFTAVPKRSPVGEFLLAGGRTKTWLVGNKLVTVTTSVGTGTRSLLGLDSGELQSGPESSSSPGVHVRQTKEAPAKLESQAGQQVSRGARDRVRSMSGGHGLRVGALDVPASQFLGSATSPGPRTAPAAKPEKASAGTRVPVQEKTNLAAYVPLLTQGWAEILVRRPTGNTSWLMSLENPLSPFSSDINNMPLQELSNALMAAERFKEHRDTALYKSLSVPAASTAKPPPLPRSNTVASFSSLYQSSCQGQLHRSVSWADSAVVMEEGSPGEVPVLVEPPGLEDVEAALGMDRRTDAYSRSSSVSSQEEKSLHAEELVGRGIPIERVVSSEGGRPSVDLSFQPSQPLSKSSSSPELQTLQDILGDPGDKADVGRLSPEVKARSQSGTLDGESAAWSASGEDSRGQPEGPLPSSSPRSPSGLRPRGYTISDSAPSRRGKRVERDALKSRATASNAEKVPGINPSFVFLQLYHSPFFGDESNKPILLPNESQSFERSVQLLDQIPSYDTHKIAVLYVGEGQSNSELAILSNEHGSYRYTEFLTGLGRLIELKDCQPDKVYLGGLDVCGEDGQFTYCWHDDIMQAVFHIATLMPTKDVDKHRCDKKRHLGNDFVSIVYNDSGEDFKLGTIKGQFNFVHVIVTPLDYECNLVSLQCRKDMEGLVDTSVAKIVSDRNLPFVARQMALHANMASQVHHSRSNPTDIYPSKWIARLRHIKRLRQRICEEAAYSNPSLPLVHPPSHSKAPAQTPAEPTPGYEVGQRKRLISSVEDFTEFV
Chain of UniProt Q5BJH2 (Q5BJH2 whole entry, looked up): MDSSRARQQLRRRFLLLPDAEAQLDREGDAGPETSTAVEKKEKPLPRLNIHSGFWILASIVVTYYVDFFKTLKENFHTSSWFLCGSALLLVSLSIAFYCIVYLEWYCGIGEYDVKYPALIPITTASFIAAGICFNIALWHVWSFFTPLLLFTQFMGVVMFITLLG
Chain of UniProt Q629K1 (Q629K1 whole entry, looked up): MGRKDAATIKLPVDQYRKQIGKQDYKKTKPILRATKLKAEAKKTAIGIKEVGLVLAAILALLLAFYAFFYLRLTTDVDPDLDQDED
Chain of UniProt Q9C035 (Q9C035 whole entry, looked up): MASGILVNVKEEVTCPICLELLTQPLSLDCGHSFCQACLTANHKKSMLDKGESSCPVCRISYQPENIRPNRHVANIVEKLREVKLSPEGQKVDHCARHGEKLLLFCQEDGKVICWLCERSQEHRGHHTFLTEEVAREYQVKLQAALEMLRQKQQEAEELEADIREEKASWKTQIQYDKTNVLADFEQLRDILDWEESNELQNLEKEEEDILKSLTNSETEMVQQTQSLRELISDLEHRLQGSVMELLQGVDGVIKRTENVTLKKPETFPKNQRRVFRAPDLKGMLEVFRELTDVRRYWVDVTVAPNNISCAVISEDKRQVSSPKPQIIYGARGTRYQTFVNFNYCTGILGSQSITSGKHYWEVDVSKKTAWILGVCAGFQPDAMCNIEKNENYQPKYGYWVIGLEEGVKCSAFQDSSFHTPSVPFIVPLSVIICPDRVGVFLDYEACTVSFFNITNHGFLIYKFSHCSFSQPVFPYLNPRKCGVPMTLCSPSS
Chain of UniProt P61960 (P61960 whole entry, looked up): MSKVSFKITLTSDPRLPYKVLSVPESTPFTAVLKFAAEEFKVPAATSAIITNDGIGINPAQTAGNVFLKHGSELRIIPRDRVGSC

Target	log2 fold change (bafetinib)	log2 fold change [1]	log2 fold change (mubritinib)	log2 fold change [2]	log2 fold change [3]	log2 fold change (entinostat)	log2 fold change (vorinostat)	log2 fold change (silmitasertib)	log2 fold change [4]	log2 fold change (nilotinib)	log2 fold change [5]	log2 fold change (dasatinib)	log2 fold change [6]	log2 fold change [7]	log2 fold change [8]	log2 fold change (tipifarnib)	log2 fold change [9]	log2 fold change (citarinostat)	log2 fold change [10]	log2 fold change [11]
TOM1 (UniProt O60784)	-0.288	-0.105	-0.222	0.044	-0.176	0.062	0.048	0.017	-0.077	–	–	–	–	–	–	–	–	–	–	–
VDAC1 (UniProt C9JI87)	-0.152	–	0.133	-0.145	-0.065	-0.158	–	0.024	-0.09	-0.009	-0.048	0.277	-0.106	-0.16	0.22	0.242	-0.166	-0.153	0.044	–
TMEM128 (UniProt Q5BJH2)	-0.065	–	–	-0.059	–	-0.036	–	–	-0.037	-0.008	0.003	-0.01	-0.031	0.061	-0.021	0.066	-0.167	-0.131	-0.07	-0.092
UCHL5 isoform 3 (UniProt Q9Y5K5)	0.151	–	0.049	0.037	-0.277	0.098	–	-0.002	-0.054	-0.104	0.076	–	-0.08	-0.052	-0.064	-0.085	0.156	0.113	-0.028	0.05
UTP20 (UniProt O75691)	–	–	–	–	–	–	–	–	0.009	–	–	–	–	–	–	0.089	–	–	–	–
ULBP1 (UniProt Q9BZM6)	–	–	0.004	-0.045	-0.227	0.099	–	0.013	-0.188	–	–	0.083	–	0.068	-0.11	-0.097	0.026	–	–	-0.039
TTI2 (UniProt Q6NXR4)	0.06	–	-0.063	0.024	0.016	-0.004	–	-0.047	0.059	-0.028	-0.068	-0.005	0.077	-0.017	-0.007	-0.059	-0.038	-0.035	-0.023	-0.074
UBE2J2 isoform 3 (UniProt Q8N2K1)	0.037	-0.12	–	-0.072	–	-0.067	0.156	–	-0.299	–	–	-0.154	–	0.013	–	0.041	0.028	0.1	-0.039	0.213
TRIM5 (UniProt Q9C035)	–	–	–	-0.219	–	0.137	–	–	0.024	–	–	-0.088	–	0.013	0.133	–	-0.085	–	–	-0.006
WARS1 (UniProt G3V277)	-0.008	-0.116	0	0.029	-0.131	0.025	-0.047	0.001	–	-0.065	0.039	–	-0.034	–	–	–	-0.52	–	–	-0.302
TRPT1 isoform 4 (UniProt Q86TN4)	–	–	0.041	0.037	0	0.123	–	0.059	–	–	–	–	–	–	-0.011	–	0.235	0.029	-0.025	–
TMEM104 (UniProt Q8NE00)	–	0.172	-0.089	–	0.232	–	0.068	0.097	0.143	0.019	-0.003	0.009	-0.013	0.066	0.095	0.035	0.08	-0.063	-0.051	–
U2AF1L5 (UniProt P0DN76)	0.047	–	0.173	–	0.07	–	–	-0.024	–	0.025	-0.669	-0.017	-0.108	–	–	–	0.047	-0.28	-0.146	-0.295
TRIQK (UniProt Q629K1)	-0.059	–	-0.002	0.013	-0.044	-0.083	–	0	-0.235	–	–	0.007	–	-0.007	-0.03	–	–	–	–	–
XRCC1 (UniProt P18887)	–	0.019	–	-0.011	–	0.064	0.228	–	-0.211	–	–	0	–	0.123	0.063	–	-0.183	–	–	–
WDR4 isoform 3 (UniProt P57081)	0.125	0.057	–	-0.103	–	-0.02	-0.118	–	-0.135	–	–	–	–	–	–	–	–	–	–	–
USP48 (UniProt Q86UV5)	0.045	–	0.117	-0.077	-0.242	0.164	–	0.185	–	-0.294	-0.495	–	-0.016	–	–	–	–	-0.024	0.076	–
TVP23C (UniProt Q96ET8)	–	0.033	0.04	–	-0.023	–	0.045	0.132	–	–	–	0.056	–	-0.116	–	0.041	-0.021	-0.297	0.081	-0.003
WDR75 (UniProt Q8IWA0)	0.019	–	-0.329	–	0.173	–	–	0.086	0.17	-0.214	0.041	0.085	0.109	-0.252	-0.045	-0.021	-0.004	–	–	-0.125
TSC2 (UniProt P49815)	-0.024	0.109	-0.048	-0.038	0.214	-0.061	0.125	0.107	0.105	–	–	–	–	0.066	0.047	0.019	-0.074	0.273	-0.594 (active)	–
VPS72 isoform 2 (UniProt Q15906)	-0.064	–	0.009	0.092	-0.117	-0.032	–	0.199	-0.157	0.086	0.02	0.044	-0.024	-0.052	0.08	0.074	-0.226	0.102	-0.116	0.037
UFM1 (UniProt P61960)	0.045	–	0.087	0.045	-0.073	0.004	–	-0.033	-0.083	-0.011	0.025	-0.012	0.026	0.008	0.007	-0.061	-0.135	0.056	0.015	-0.056
XAB2 (UniProt Q9HCS7)	–	–	-0.151	–	0.011	–	–	0.038	0.298	–	–	-0.092	–	–	0.125	–	–	–	–	–
UBA52 (UniProt P62987)	0.285	-0.001	-0.115	0.067	0.366	0	0.029	0.158	0.246	–	–	–	–	-0.343	-0.16	0.247	0.158	-0.112	-0.216	0.178
